# Source: PubChem BioAssay (NCI)
# Compounds without any hit were thinned out: in the full panel of roughly 83,000, 20% have a hit.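 In brief: 96-well plates, 48 h treatment, single concentration, percent growth endpoint.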 The source made the active and inactive calls. How the source made its calls: active means growth percent below 10; inactive means the rest.
# Test system: HL-60(TB) leukemia
# Assay: NCI-60 one-dose screen, 48 h (100 = growth as untreated, 0 = no growth, -100 = all killed)
# Details: 10 µM unless noted
row,SMILES,growth
1,CN(C(=O)c1ccc(C(C)(C)C)cc1)c1sc2c(c1C#N)CCC(=O)C2,52.4% (inactive)
2,COc1ccc2[nH]c(=O)c(CSc3ccccc3Nc3nccc(-c4ccc(Cl)cc4)n3)cc2c1,23.2% (inactive)
3,Cc1ccc(CSc2nc(Cl)c(C#N)c(-c3ccc(F)cc3)n2)cc1,42% (inactive)
4,CC1=C(C)C(=O)C(NCCN2CCOCC2)=C(Br)C1=O,-24.9% (active)
5,CC(=O)Nc1cccc(-c2nc3cc(-c4ccc(O)cc4)ccc3n2C)c1,20.7% (inactive)
6,N#Cc1c(-c2cccc3ccccc23)cc(-c2cccc(OCC(=O)O)c2)[nH]c1=O,82.2% (inactive)
7,COc1ccccc1[C@H]1C(C(=O)c2ccc(Cl)cc2)C2(N[C@@H]1c1ccccc1)C(=O)Nc1ccc(Cl)cc12 (some centres undefined),-25.1% (active)
8,Cc1ccc2nc(COc3ccc(C(=O)NNC(=O)Nc4ccc(Cl)c(C(F)(F)F)c4)cc3)[nH]c2c1,86.1% (inactive)
9,CCOc1ccc(Nc2nc3ccccc3nc2Nc2ccc(OCC)cc2)cc1,31.4% (inactive)
10,CN(C)CCOc1ccc(C(=O)C2[C@H](c3ccc(Cl)cc3)[C@@H](c3ccccc3)NC23C(=O)Nc2ccc(Cl)cc23)cc1 (some centres undefined),-75.6% (active)
11,COC1=C[C@]23CCC(=O)N2CCc2cc4c(cc2[C@@H]3[C@@H]1OC(=O)CCCC(C)C)OCO4,7.81% (active)
12,Cc1ccc(/C(CSc2nnc(-c3c[nH]c4ccccc34)n2-c2ccccc2)=N/O)cc1,-13.8% (active)
13,COc1ccc2[nH]c(=O)c(CSc3cccc(N)c3)cc2c1,51.3% (inactive)
14,O=C(CSc1nc2sc3c(c2c(=O)n1-c1ccc(Cl)cc1)CCCC3)NNC(=O)c1ccc(F)cc1,109% (inactive)
15,COc1ccc(C(=O)COc2ccc(NC(=O)Nc3ccccc3)cc2)cc1,91.6% (inactive)
16,O=C(N=Nc1c(O)[nH]c2ccc(Br)cc12)c1ccc2nc(-c3ccc(Cl)cc3)[nH]c2c1,20.9% (inactive)
17,CCOC(=O)C1=C(N)N(c2ccc(C)cc2)C2=C(C(=O)CC(C)(C)C2)C1c1ccccc1Br (centres undefined),-11.2% (active)
18,O=C(c1ccc(Cl)cc1)C1[C@H](c2ccccc2Cl)[C@@H](c2ccccc2)NC12C(=O)Nc1ccccc12 (some centres undefined),-35.1% (active)
19,COc1ccc2[nH]cc(-c3nnc(N)nc3-c3cn(C)c4ncc(Br)cc34)c2c1,35% (inactive)
20,O=C1Nc2ccc(Cl)cc2/C1=C/c1cccc(OCc2ccccc2)c1,8.8% (active)

row,SMILES,growth
1,Nc1nnc(-c2c[nH]c3ncccc23)c(-c2c[nH]c3ccc(Br)cc23)n1,42% (inactive)
2,CCC(=O)c1cc(C(=O)OC)c2ccc3c4ccccc4ccc3n12,103% (inactive)
3,CC(C)(C)Nc1nc2cc(Cl)c(Cl)cc2nc1S(C)(=O)=O,36.8% (inactive)
4,Cc1ccc(S(=O)(=O)N(CCn2ccnc2[N+](=O)[O-])CCn2ccnc2[N+](=O)[O-])cc1,94.6% (inactive)
5,Cc1ccc(NC(=O)N/N=C/c2c[nH]c3ccccc23)c(C)c1,1.73% (active)
6,CC(C)c1ccc2c(N)c(C(=O)Nc3cccc(C(F)(F)F)c3)sc2n1,66.2% (inactive)
7,O=C(O)CCCCCCCCCCN1C(=O)/C(=C/c2cnc(-c3ccccc3)s2)SC1=S,63.6% (inactive)
8,Clc1cccc(-c2ccc(OCCCN3CCN(c4ccncc4)CC3)cc2)c1,-53.9% (active)
9,Cn1cc(-c2cc3nc(-c4cn(C)c5ncc(Br)cc45)cc(N)n3n2)c2ccccc21,-60.3% (active)
10,C=C1CCC2C3(C)COC(c4ccccc4)OC3CCC2(C)C1CC(Sc1ccccc1)C1=CCOC1=O (centres undefined),-33% (active)
11,C/C(=N/O)c1ccc(NC(=O)CSc2nnc(-c3ccc4nc(-c5ccc(Cl)cc5)[nH]c4c3)o2)cc1,81.8% (inactive)
12,O=C1Nc2cc(Cl)ccc2/C1=C/c1cccc(OCc2ccc(Br)cc2F)c1,-57.8% (active)
13,COc1c(F)ccc(C(=O)Nc2ccc3nc(NC(=O)C4CCCN(S(=O)(=O)c5ccc(Br)s5)C4)sc3c2)c1F (centres undefined),80.6% (inactive)
14,Cc1ccc(Cc2cnc(NC(=O)c3ccc(/C=C4\SC(=S)N(C)C4=O)cc3)s2)cc1,18% (inactive)
15,C(=C\c1cc(/C=C/c2ccccc2)c2ccccc2n1)/c1ccccc1,2.48% (active)
16,C=C1CC[C@@H]2[C@]3(C)COC(c4cn(-c5ccccc5)nc4-c4cccc([N+](=O)[O-])c4)O[C@@H]3CC[C@@]2(C)[C@@H]1C/C=C1/C(=O)OC[C@H]1O (some centres undefined),12.6% (inactive)
17,COc1ccc(NC(=O)Cn2c3c(sc2=O)[C@H]2[C@@H](O)[C@@H](O)[C@H](O)[C@@H]2CS3)cc1,98.1% (inactive)
18,CN1CCN(Cc2ccc(C(=O)Nc3cccc(Nc4ccc5cc(O)ccc5n4)c3)cc2C(F)(F)F)CC1,-70.2% (active)
19,Cn1cc(-c2nnc(N)nc2-c2c[nH]c3ccccc23)c2cccnc21,13.5% (inactive)
